Here are results for 61 compounds from PubChem BioAssay AID2732 (Emory University Molecular Libraries Screening Center, 2010).

About 8,200 (3.7%) of roughly 220,000 compounds were called active. The list comes from a sample in which actives are over-represented; it also holds similar structures and randomly drawn compounds. A number with no mark means an inactive call.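 Rule for the calls: active = compounds that reduced the stress-induced luciferase reporter signal by more than about 70% of percent inhibition (limit read from the data); inactive = the rest.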

This assay can be described thus: inhibitors of CHOP promoter induction, primary screen, cell-based, unfolded protein response, luciferase reporter (AID 2732).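 Note: 0% = tunicamycin plus vehicle and 100% = wells without tunicamycin.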 As to conditions: CHO-K1 CHOP-promoter luciferase, tunicamycin-induced, 15-18 h; at 10 µM; hits give high values.
Consider `COC(=O)c1cc(C(=O)CSc2nc(C)cc(C)n2)ccc1O`, for which the inhibition was 5.39%.

`CCn1c(SCC(=O)Nc2ccc3c(c2)OCCO3)nc2c(c1=O)SC(C)C2` (stereo unspecified): the inhibition was 3.73%.

As for `Cc1cc(=O)[nH]c(N/N=C/c2ccc3c(c2)OCCO3)n1`, the inhibition was -1.69%.

As to `O=C(CNC(=O)c1cc(=O)[nH]c2ccccc12)Nc1ccc(F)c(F)c1`, the inhibition was -18.5%.

Consider `Cc1ccc2nc(-c3ccc(SCC(=O)Nc4cc(C)on4)nc3)[nH]c2c1`, for which the inhibition is 91.1% (active).

For `O=C1NC(=Nc2ccc(Cl)cc2)SC1Cc1cccc(Cl)c1Cl` (stereo unspecified), the inhibition was 94.3% (active).

Take `CCN1CCN(C(c2cccnc2)c2cc(Cl)c3cccnc3c2O)CC1` (stereo unspecified): the inhibition was -101%.

As for `CCN(CC)c1ccc(NC(=O)C2CCC(CNc3c(N4CCCC4)c(=O)c3=O)CC2)c(C)c1` (stereo unspecified), the inhibition is -9.36%.

As to `Cc1cccc(OCCC(=O)Nc2cc(S(=O)(=O)N3CCCCC3)ccc2N2CCOCC2)c1`, the inhibition was 40.4%.

On to `Cn1c(=O)c2c(nc(SCC(=O)Nc3ccccc3N3CCCCC3)n2C)n(C)c1=O`, for which the inhibition is 21.7%.

As to `Cc1ccc(S(=O)(=O)N2CCN(S(=O)(=O)N3CCOCC3)CC2)cc1`, the inhibition was -15%.

For the compound `Cc1nc(=O)c(-c2ccccc2)c(C)n1-c1ccc(Br)cc1`, the inhibition was 3.14%.

On to `Fc1cccc2ncnc(OCc3ccccc3)c12`, for which the inhibition was -2.5%.

Regarding `COc1cccc(NC(=O)CN2CCN(c3nc(-c4cccc(OC)c4)cs3)CC2)c1`, the inhibition was 19.3%.

`Cc1ccc(-c2nn(C(C)(C)C)c3ncnc(N)c23)cc1`: the inhibition was 76.5% (active).

Take `O=C(CSc1nnnn1-c1ccc(O)cc1)c1ccc(F)cc1`: the inhibition was 17%.

Consider `O=C(Cc1ccccc1)N/N=C/c1ccc(Cl)cc1Cl`, for which the inhibition was -13.9%.

As to `Fc1ccc(-n2c(Cc3ccccc3)nnc2SCc2nc(-c3ccc(Cl)cc3)no2)cc1`, the inhibition is 82.2% (active).

For the compound `O=C(NC(=O)N1CCSCC1)c1c(Cl)cccc1Cl`, the inhibition is 12.1%.

On to `O=C(CSc1nnc(Nc2ccccc2)s1)Nc1cccnc1Cl`, for which the inhibition was -4.1%.

Turning to `CN1CCN(c2cc3c(cc2F)c(=O)c(C(=O)O)cn3CCF)CC1`, the inhibition is 2.99%.

As to `C=CCOc1ccc(/C=C2\SC(=S)N(CCC(=O)O)C2=O)cc1`, the inhibition is 88% (active).

On to `COc1ccc(CN2C(=O)C(C)S/C2=N/N=C/c2ccco2)cc1` (stereo unspecified), for which the inhibition was 5.76%.

For the compound `Cc1ccc(C(=O)NCC(=O)OCC(=O)Nc2cccc(S(=O)(=O)N3CCCC3)c2)cc1C`, the inhibition was -17.8%.

For `Cc1cc(OCCCCOc2ccc(C#N)cc2)ccc1[N+](=O)[O-]`, the inhibition was 32.1%.

On to `Cc1cccc(N=C2NC(=O)/C(=C/c3cn(C)c4ccccc34)S2)c1`, for which the inhibition is 14%.

With `O=C(CS(=O)(=O)c1ccc(C(F)(F)F)cn1)NNC(=O)c1ccccc1`, the inhibition was 3.02%.

Turning to `Cc1ccc(-c2ccnc3nc(Sc4ncc(C(F)(F)F)cc4Cl)nn23)cc1`, the inhibition was 81.4% (active).

For the compound `Cc1nc(-c2ccc(Cl)cc2)sc1C1(C)CC(c2ccccc2F)=NO1` (stereo unspecified), the inhibition was -3.45%.

For the compound `O=P(O)(CN1CCCCCC1)C1Cc2ccccc2C1`, the inhibition is 4.35%.

On to `C/C(=N\NC(=O)CC(C)C)c1c(C(F)(F)F)[nH]n(-c2nc3ccccc3s2)c1=O`, for which the inhibition is -21.3%.

On to `COc1cc(/C=N/NC(=O)c2ccccc2)ccc1OS(=O)(=O)c1ccccc1`, for which the inhibition is -6.49%.

Turning to `CCOC(=O)C1CCN(c2ncnc3c2oc2ccc(Br)cc23)CC1`, the inhibition was 21.9%.

On to `COC(=O)c1c(C)oc(C)c1S(=O)(=O)Nc1ccc(C(C)C)cc1`, for which the inhibition was 8.63%.

For `N#C/C(=C\N1CCOCC1)S(=O)(=O)c1ccc(Cl)cc1`, the inhibition is 21.5%.

In the case of `Cc1ccc(-n2c(SCC(=O)Nc3ccc4c(c3)OCO4)nnc2-c2ccoc2C)cc1`, the inhibition is 79.8% (active).

Turning to `CC(C)(O)C#Cc1ccc(C(=O)N2CCC(C(N)=O)(N3CCCCC3)CC2)cc1`, the inhibition is 20.2%.

As for `COc1ccc2oc(=O)c(C(=O)N3CCN(c4ccccc4F)CC3)cc2c1`, the inhibition is 25.2%.

In the case of `COc1ccc(C2/C=C\CN(S(=O)(=O)c3cccs3)CC(=O)N2Cc2ccc(F)cc2)cc1` (stereo unspecified), the inhibition was 4.62%.

For `CCOn1c(SC(C)C)nc2ccccc2c1=O`, the inhibition is -9.05%.

With `Cc1ccc(Nc2cc(C)nc3c(C)ccc([N+](=O)[O-])c23)cc1`, the inhibition is 71.4% (active).

With `COCCOC(=O)C1=C(C)NC(=O)CC1c1cc2c(cc1Br)OCO2` (stereo unspecified), the inhibition was -14.4%.

Take `O=C(c1ccccn1)c1ncc(C(F)(F)F)cc1Cl`: the inhibition was 23.4%.

On to `CC(=O)NC(C)c1nc2ccccc2n1Cc1ccccc1F` (stereo unspecified), for which the inhibition was -2.56%.

For `CCOc1ccc(S(=O)(=O)N2CCCCCC2)c2ccccc12`, the inhibition is 71.1% (active).

On to `CCNC(=S)N1CCN(c2ncccn2)CC1`, for which the inhibition was 6.67%.

For the compound `CC(C)(C)c1nc2ccccc2c(=O)n1N1C(=O)c2ccccc2C1=O`, the inhibition is 71.3% (active).

Turning to `COc1ccc(-c2csc(N3CCN(Cc4ccc5c(c4)OCO5)CC3)n2)cc1`, the inhibition is 86.8% (active).

Consider `O=C(N/N=C/c1ccccn1)c1ccc(S(=O)(=O)N2CCCCCC2)cc1`, for which the inhibition was -0.54%.

`O=C1NC[C@@H](Cc2ccc(O)cc2)N(CCc2cccc(F)c2)C1=O`: the inhibition was -6.82%.

For the compound `CSc1nc(-c2ccco2)nn1C(=O)c1ccccc1Cl`, the inhibition is 78.2% (active).

For `COc1ccc(CC(=O)NC(C)CCc2ccccc2)cc1` (stereo unspecified), the inhibition was -12.2%.

With `NS(=O)(=O)c1ccc(NC(=O)COC(=O)c2cc3ccccc3oc2=O)cc1`, the inhibition was 5.84%.

For `Cc1ccc(NC(=O)Nc2nnc(-c3ccncc3)s2)cc1`, the inhibition is 40.9%.

For the compound `CC(C)(C)NC(=O)NC(=O)COC(=O)C1(C)CC1(Cl)Cl` (stereo unspecified), the inhibition was 6.38%.

In the case of `CCCOc1cc(C)c(S(=O)(=O)n2nnc3ccccc32)cc1C`, the inhibition is -25.8%.

With `CS/C(=C\C(=O)c1ccco1)Nc1ccccc1Cl`, the inhibition is 1.24%.

With `O=C(NCc1ccc2c(c1)OCO2)c1sccc1Br`, the inhibition was 8.42%.

Take `CCOc1ccc2nc(/N=C/c3nc(-c4ccccc4)oc3O)sc2c1`: the inhibition was 73.9% (active).

Regarding `Cc1[nH]n(-c2ccc(Cl)cc2)c(=O)c1/C=N/n1c(C)nc2ccccc2c1=O`, the inhibition is 26.2%.

For the compound `Cn1c(=O)oc2cc(S(=O)(=O)N3CCC(C(=O)Nc4ccc(OC(F)(F)F)cc4)CC3)ccc21`, the inhibition was 12%.
